According to PubChem BioAssay (EPA / NIEHS):
Active and inactive are the calls of the source. How the source made its calls: active means hit-call score of the fitted dose curve at least 0.9, where 1 is the maximum; inactive means score below 0.9.

Assay: CCTE_Simmons_MITO_basal_resp_rate: CCTE's HepG2 Seahorse XF Respirometric Screening Assay at Basal Respiratory State, Simmons Lab (AID 2284001)
Conditions: actives raise or lower the signal
Summary of the method: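 Basal-phase OCR of HepG2 cells on a Seahorse XF96, analysed by bidirectional fit relative to DMSO vehicle; chemicals at 7 concentrations, 125 nM–100 uM final; three biological replicates; fenpyroximate and 2,4-dinitrophenol positive controls.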

SMILES: Oc1c(Cl)cc(Cl)cc1Cl
- AC50: 77 µM (active)

SMILES: O=C(O)C1(c2ccc3c(c2)OC[C@H](Cc2ccc(-c4ccccc4)cc2)[C@H]3O)CCCC1
- AC50: 5.21 µM (active)
